Vaccinia mCherry: qHTS for Stage-Specific Inhibitors of Vaccinia Orthopoxvirus: mCherry Reporter Primary qHTS; Potency, µM (series often up to 36.5 µM), inactives show at the top dose activity change, negative = inhibition, most hits filed as inhibitors; AID 720579, 2013; Vaccinia virus mCherry reporter infection, fluorescence; hit rate 0.63% among 310,000; calls by dose curve; tested in A549 cells; further: potency means the concentration at half of the fitted maximal effect; nearly all actives have a fitted effect of over 35% in size
Lassa entry inh: qHTS for Inhibitors of binding or entry into cells for Lassa Virus; Lassa virus pseudotype entry inhibition, cell reporter; Potency, µM (series often up to 37.9 µM), for inactives: at the top dose activity change, negative = inhibition, most hits filed as inhibitors; hit rate 1.2% among 300,000; AID 540256, 2011; calls by dose curve; tested in HEK293 cells; further: potency means the concentration at half of the fitted maximal effect; nearly all actives have a fitted effect of over 50% in size
HCMV antiviral: qHTS Assay for inhibitors of the human cytomegalovirus (HCMV). HFF cells, HCMV-luciferase reporter, 72 h; stronger effect = lower value. activity change, negative = inhibition, % at 57.5 µM. hit rate 4.5% among 410,000; in the data active means activity change below about -60%; inconclusive means no clear call, values can overlap the other calls; inactive means above about -39%
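Inhibition of viral replication was scored as loss of reporter luminescence in HFFs infected with HCMV-luciferase (MOI 1 PFU/cell) for 72 h; compounds tested at 2 doses, normalized to buffer and Salinomycin controls.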
FMDV antiviral: High Throughput Screening for Foot and Mouth Disease Virus Antivirals | FMDV antiviral cell-based qHTS | Potency, µM (top dose mostly 57.9 µM), for inactives: at the top dose activity change, negative = inhibition, hits mostly inhibitors | hit rate 1.2% among 410,000 | AID 1159524, 2015; calls by dose curve; tested in HEK293T cells; further: read-out not given here; potency means the concentration at half of the fitted maximal effect; nearly all actives have a fitted effect of over 45% in size
VACV Venus inh: qHTS for Stage-Specific Inhibitors of Vaccinia Orthopoxvirus: Venus Reporter Primary qHTS | Potency, µM (highest dose often 36.5 µM), for the others: at the highest dose activity change, negative = inhibition, hits mostly inhibitors | Vaccinia virus Venus reporter expression, fluorescence | AID 720580, 2013 | hit rate 0.46% among 330,000; calls by dose curve; tested in A549 cells; further: potency means the concentration at half of the fitted maximal effect; nearly all actives have a fitted effect of over 30% in size
Marburg entry inh: qHTS for inhibitors of binding or entry into cells for Marburg Virus; Potency, µM (doses to about 37.8 µM), inactives show at the top dose activity change, negative = inhibition, most hits filed as inhibitors; hit rate 1.8% among 300,000; AID 540276, 2011; Marburg virus pseudotyped entry inhibition, cell reporter; calls by dose curve; tested in HEK293 cells; further: potency means the concentration at half of the fitted maximal effect
* = called active by the depositor; i = inactive; ? = inconclusive; . = no result shown; [ ] = remark or other dose. Sampled rows, rich in hits. Any-hit rate of the full collection: about 6.5%. On the % scale 0 is the no-effect control and ±100 the full control effect.

SMILES	Vaccinia mCherry	Lassa entry inh	HCMV antiviral	FMDV antiviral	VACV Venus inh	Marburg entry inh
COc1cccc(-n2c(SC)nnc2C2CCN(Cc3nc4ccccc4s3)CC2)c1	-18%	.	.	-13%	-9%	.
CN1CCN(C(=O)CCN2C(=O)/C(=C\c3ccc(Cl)cc3Cl)SC2=S)CC1	9%	?	-18	35µM*	149%	1%[46.1 µM]
COc1ccccc1N1CCN(C(=O)CN(CCc2ccccc2)S(C)(=O)=O)CC1	-8%	?	?	.	-19%	?
CCCCCSc1cc(OC)c(CCN)cc1OC	.	?	-70*	0%	-18%	?
O=C(NCCCCN1CCOCC1)c1cc2ccccc2o1	.	.	.	0%	.	.
C=CCNC(=S)NNC(=O)c1ccncc1	i	.	-64*	2%	-14%	.
Cc1ccc(OCCCN2CCC(C(O)(c3ccccc3)c3ccccc3)CC2)cc1	?	.	-18	-27%	?	.
O=C(c1ccnc(-n2cnnn2)c1)N1CCOc2ccc(C(O)CCc3ccccc3)cc2C1 (stereo unspecified)	-8%	.	.	15%	-1%	.
CCOc1ccccc1NC(=O)N(Cc1ccc(C)o1)C1CCN(C(C)=O)CC1	-12%	0%[46.1 µM]	-6	-17%	-13%	.
CN(C(=O)c1cnn(-c2nccc(-c3ccccc3C(F)(F)F)n2)c1C1CC1)C1CCOC1 (stereo unspecified)	-10%	.	.	33%	-9%	.
COc1ccc(C(C#N)=C2C=CC(=NO)C=C2)cc1	-13%[7.34 µM]	?	-24	10%	39%[7.34 µM]	?
COC(=O)Cn1cnc2c(NC(=O)c3ccccc3)ncnc21	.	.	10	.	.	.
O=[N+]([O-])c1ccc(-c2cnc(SCc3ccccc3Cl)[nH]2)cc1	.	-4%	20	?	?	-13%
Cc1ccc(CSC(Nc2ccc(F)cc2)=C(C#N)C#N)cc1	-13%	13µM*	-100*	0%	?	?
O=C(O)C1CCCC1	35%	.	.	.	-5%	.
COCCNC(=O)C1(C)CCN(C(=O)c2cccnc2Oc2ccccc2)C1 (stereo unspecified)	28µM*	.	-1	-12%	32µM*	.
CN(C)c1ccc(NC(=O)CN2C(=O)c3ccccc3Sc3ccc(C(=O)N4CCCC4)cc32)cc1	-5%	-8%[46.1 µM]	11	1%	-15%	.
CN(CCc1ccccc1)C(=O)c1ccc(NC(=O)Cc2ccc(NC(=O)C3CCN(C(=O)C4CCCC4)CC3)cc2)cc1	?	.	-71*	?	?	.
Cc1ccc(NC(=O)c2ccc(F)c(S(=O)(=O)N3CCc4ccccc4C3)c2)cc1F	-1%	-9%[46.1 µM]	-68*	0%	-16%	.
COc1cccc(N2CCN(C(=O)c3ccc(CS(=O)Cc4ccc(Cl)cc4)o3)CC2)c1 (stereo unspecified)	-9%	-9%[46.1 µM]	-17	-8%	-12%	-13%[46.1 µM]
CN(C)c1ccc(CN(CC2CCCO2)C(=O)COc2ccc(Cl)cc2)cc1 (stereo unspecified)	-10%	?	-32	0%	-12%	?
CC(C)C(=O)N1CCC(CN=Cc2c(O)n(C3CCCCC3)c(=O)n(C3CCCCC3)c2=O)CC1	-4%[1.46 µM]	14µM*	-4	?	?	?
COc1cc(N/N=C/c2ccc(N(C)C)cc2)ncn1	-7%	.	70	-19%	-10%	.
CC(=O)NCCCN(Cc1ccc(Cl)c(Cl)c1)c1ccc(Br)cn1	-29%	.	.	.	-25%	.
O=C(OCC(=O)N1CCCC1)c1cc([N+](=O)[O-])ccc1Cl	-11%	16%[46.1 µM]	-19	10µM*	17%	9%[46.1 µM]
CCOC(=O)/C(=C/C=C1\Sc2cc(C)c(C)cc2N1CC)C(C)=O	i	?	-69*	?	18%	?
O=C(CCl)Nc1ccc(S(=O)(=O)NC2=NCCCCC2)cc1	14µM*	?	-37	32µM*	?	?
O=C(Nc1nc(-c2ccccn2)cs1)c1ccc(F)c(S(=O)(=O)N2CCOCC2)c1	.	.	-97*	?	.	.

Bioassay records: PubChem BioAssay, National Center for Advancing Translational Sciences (NCATS)
